For the test, the system named is MBM. Description: cysteine-reactive anti-target inhibition count, late-stage follow-up, selectivity assay for PME-1 inhibitor project, gel-based competitive ABPP, fluorescence, MBM, Neuro-2A (AID 602468). To be noted: MBM or Neuro-2A, in vitro, at 10 µM, stronger effect = lower value.

From PubChem BioAssay AID602468 (The Scripps Research Institute Molecular Screening Center, 2012) come the findings set out here.

Values without a mark were called inactive. No rule for the calls is given here.

In the case of `CC[C@@]1(c2ccc(C)cc2)C(=O)N(C(=O)OC(C)C)N1C(=O)OC(C)C`, the number of anti-targets inhibited is 0.
